PubChem BioAssay AID686979 (National Center for Advancing Translational Sciences (NCATS), 2013)
“And” between values parts separate entries of the source, which are not always exact repeats. Identical values can stand only once. The whole screen tested about 420,000 compounds, of which about 50,000 (12%) were called active. Roughly 26% stayed inconclusive and do not appear here. Shown is part of a subset that was picked to be rich in actives. Unmarked numbers belong to inactive results. Calls come from the whole dose curve; as a rule, active = well fitted inhibition curve with a large enough effect; inconclusive = small, poorly fitted or top-dose-only effect; inactive = flat fitted curve, though single readings scatter.
% is set by controls: 0 for no effect and ±100 for the full control effect; potency is the fitted concentration of half-maximal effect.

Experiment: qHTS for Inhibitors of human tyrosyl-DNA phosphodiesterase 1 (TDP1): qHTS in cells in presence of CPT; note: nearly all actives have a fitted effect of over 55% in size
Settings: chicken DT40 Tdp1-/-;hTDP1 cells + 20 nM CPT, ATP luminescence, 48 h; series mostly up to 46.2 µM; activity change, negative = growth inhibition: at the top concentration
How it was run: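 Cell growth measured by CellTiter-Glo luminescence after a minimum 48 h, 37 C compound exposure with 20 nM CPT in Tdp1-knockout DT40 cells stably expressing hTDP1, seeded 400/well; qHTS titration format.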
In the case of `CC(C)(C)OC(=O)N(Cc1ccco1)S(=O)(=O)c1ccccc1Br`, the “activity change, negative = growth inhibition” value is reported as -14%.
For `COc1ccccc1CCNC(=O)C1CCN(C(=O)/C=C/c2ccccc2)CC1`, the “activity change, negative = growth inhibition” value was 5.89%.
In the case of `COc1ccccc1S(=O)(=O)NCc1ccc(C(=O)N(C)Cc2ccc(F)cc2)cc1`, the Potency is reported as 20.6 µM (active).
In the case of `Cn1ccsc1=NC(=O)c1cc(S(=O)(=O)N2CCOCC2)ccc1Cl`, the “activity change, negative = growth inhibition” value is reported as 0.0181%.
In the case of `O=C(Nc1cccc(Cl)c1)c1cc(S(=O)(=O)N2CCCCC2)c[nH]1`, the “activity change, negative = growth inhibition” value is reported as 11.7%.
In the case of `CCOC(=O)c1c(NC(=O)C2(C)Cc3ccccc3C(=O)O2)sc2c1CCCC2` (stereo unspecified), the Potency is reported as 18.4 µM (active).
With `Cc1ccc(-c2cc(=O)c3ccc(Cl)cc3[nH]2)cc1` the “activity change, negative = growth inhibition” value was -0.276%.
With `COc1cccc(-c2sc3ccc(OC)cc3c2-c2ccc(OCCN3CCCCC3)cc2)c1` the Potency was 18.4 µM (active).
With `COC1=CC(=O)OC(C)(c2ccccc2)C1` (stereo unspecified) the Potency was “inactive”.
In the case of `Cc1cc(C)cc(NC(=O)COC(=O)c2cc(C)oc2C)c1`, the “activity change, negative = growth inhibition” value is reported as -3.46%.
With `CC1=NN(C(=O)CCCc2ccccc2)C(O)(C(F)(F)F)C1` (stereo unspecified) the “activity change, negative = growth inhibition” value was 3.77%.
For `CCOc1ccc(-c2nonc2NC(=O)c2oc3ccc(CC)cc3c2C)cc1`, the Potency was 18.4 µM (active).
For `CC(OC(=O)CNC(=O)c1ccc(Cl)c([N+](=O)[O-])c1)C(=O)NCc1ccco1` (stereo unspecified), the “activity change, negative = growth inhibition” value was 9.09%.
With `CCCCn1c(N)c(N(CC(C)C)C(=O)C2CSC3(C)CCC(=O)N23)c(=O)[nH]c1=O` (stereo unspecified) the “activity change, negative = growth inhibition” value was -2.75%.
In the case of `COc1ccc(C)cc1N(CC(=O)N1CCCC1)S(=O)(=O)c1ccccc1`, the “activity change, negative = growth inhibition” value is reported as 10%.
For `COc1ccc(C(=O)CSc2nnc(NC(=O)C3CC(=O)N(c4cccc(OC)c4)C3)s2)cc1` (stereo unspecified), the “activity change, negative = growth inhibition” value was -23.9%.
In the case of `COc1ccc(C2(C)NC(=O)N(CC(=O)c3ccc4c(c3)OCO4)C2=O)cc1` (stereo unspecified), the “activity change, negative = growth inhibition” value is reported as -16.2%.
For `Cc1cccc(-n2ncc(C(=O)N3CCC(C)CC3)c2C2CCN(C(=O)OC(C)(C)C)CC2)c1`, the “activity change, negative = growth inhibition” value was -7.73%.
In the case of `O=C(CCc1ccccc1)Nc1ncc([N+](=O)[O-])s1`, the Potency is reported as 20.6 µM (active).
In the case of `COc1ccc(C2CC(c3ccc(C)cc3)Nc3nc(N)nn32)cc1` (stereo unspecified), the “activity change, negative = growth inhibition” value is reported as -9.25%.
For `CC(C)Cn1c(=O)c2ccccc2n2c(CCC(=O)N3CCN(c4cccc(Cl)c4)CC3)nnc12`, the Potency was 10.3 µM (active).
In the case of `CC1CCN(C(=O)COC(=O)c2cc(S(=O)(=O)N3CCOCC3)ccc2Cl)CC1`, the “activity change, negative = growth inhibition” value is reported as 15.1%.
With `CC1C(=O)Nc2ccc(S(=O)(=O)N3CCN(c4ccccc4F)CC3)cc2NC1=O` (stereo unspecified) the Potency was 9.2 µM (active).
In the case of `CC1CCN(C(=O)COC(=O)CCC(=O)c2cccs2)CC1`, the “activity change, negative = growth inhibition” value is reported as -0.232%.
In the case of `Cc1cc(C)cc(NC(=O)Cn2nc(N3CCN(c4ccccc4)CC3)ccc2=O)c1`, the “activity change, negative = growth inhibition” value is reported as -28.9%.
For `CCN(CC)CCNC(=O)CCCCCn1c(=O)[nH]c2cc(C(=O)OC)ccc2c1=O`, the “activity change, negative = growth inhibition” value was -21.7%.
In the case of `COc1cccc(-n2ccn(CC(=O)NCc3ccc(C)cc3)c(=O)c2=O)c1`, the “activity change, negative = growth inhibition” value is reported as -1.42%.
With `CCOc1ccc(S(=O)(=O)NCCC(=O)NCC(C)(C)N2CCOCC2)cc1` the “activity change, negative = growth inhibition” value was 5.12%.
For `CCN1/C(=C/C(=S)Nc2ccccc2)Sc2ccccc21`, the “activity change, negative = growth inhibition” value was -77.9%.
With `Cc1cccc(NC(=S)N(CCN(C)C)C(C)c2ccco2)c1` (stereo unspecified) the “activity change, negative = growth inhibition” value was -17.4%.
With `COc1ccc(CCN(C)C(=O)C2CCCN(Cc3ccc(OC)c(OC)c3)C2)cc1OC` (stereo unspecified) the “activity change, negative = growth inhibition” value was 34.4%.
For `COc1ccc2[nH]c3c(=O)n(Cc4ccco4)cnc3c2c1`, the “activity change, negative = growth inhibition” value was -2.12%.
In the case of `CCCCNCCS(=O)(=O)NCc1ccccc1`, the “activity change, negative = growth inhibition” value is reported as -3.55%.
In the case of `C#CCNC(=O)C[C@@H]1C[C@@]2(C(=O)OCC)CCCC=C2N(Cc2ccco2)C1=O`, the “activity change, negative = growth inhibition” value is reported as -5.49%.
In the case of `N#Cc1ccc(C(=O)OCC(=O)NC(=O)NC2CCCCC2)cc1`, the “activity change, negative = growth inhibition” value is reported as -7.73%.
With `CCC(c1nc2ccccc2[nH]1)n1c(=O)c(-c2cccs2)nc2ccccc21` (stereo unspecified) the Potency was 18.4 µM (active).
With `CCOc1ncccc1C(=O)OCC(=O)c1c[nH]c2ccccc12` the “activity change, negative = growth inhibition” value was -25.7%.
In the case of `Cc1ccc(CN2CCNC(=O)C2CC(=O)NCc2csc(C(C)C)n2)cc1` (stereo unspecified), the “activity change, negative = growth inhibition” value is reported as -14.1%.
With `O=C(OCC(=O)N1CCCCC1)c1ccc(OC(F)(F)F)cc1` the “activity change, negative = growth inhibition” value was -5.48%.
With `Cc1ccnc(NC(=O)c2ccoc2C)c1` the “activity change, negative = growth inhibition” value was -5.15%.
For `COc1ccc(OC)c(-n2cc3c(=O)n(C)c(=O)n(C)c3c2)c1`, the Potency was 16.4 µM (active).
In the case of `COc1ccccc1-c1cc2nc(C)c(CCC(=O)O)c(C)n2n1`, the “activity change, negative = growth inhibition” value is reported as 4.44%.
In the case of `Oc1c(Cl)cc(Cl)c(Cl)c1Cc1c(O)c(Cl)cc(Cl)c1Cl`, the Potency is reported as 4.73 µM (active) and 23.1 µM (active) and 3.26 µM (active).
In the case of `COc1ccc(N(Cc2cc3cc(OC)ccc3[nH]c2=O)S(C)(=O)=O)cc1`, the “activity change, negative = growth inhibition” value is reported as -13.5%.
For `CCCNC(=O)c1ccc2c(c1)ncn2-c1ccc(C)cc1C`, the Potency was 16.4 µM (active).
For `COc1ccc(CCc2nc(-c3cccs3)no2)cc1`, the “activity change, negative = growth inhibition” value was 4.51%.
With `Cc1nnc(NC(=O)c2ccc3nccnc3c2)s1` the “activity change, negative = growth inhibition” value was -17.6%.
In the case of `CC(=O)Nc1ccccc1Sc1ccc2c3c(cccc13)C(=O)N(c1ccc(C)cc1)C2=O`, the Potency is reported as 11.6 µM (active).
In the case of `CC(=O)NCCC(=O)Nc1cc(S(=O)(=O)N2CCOCC2)ccc1N1CCOCC1`, the “activity change, negative = growth inhibition” value is reported as 17%.
In the case of `O=C(OCc1cn(-c2ccc(Cl)c(Cl)c2)nn1)c1ccccc1Cl`, the “activity change, negative = growth inhibition” value is reported as -12.9%.
For `NC(=O)C1(N2CCCC2)CCN(Cc2ccccc2)CC1`, the “activity change, negative = growth inhibition” value was -5.42%.
